This passage reports growth inhibition results from PubChem BioAssay (NCI).

A short description of assay [1]: NCI Yeast Anticancer Drug Screen. Data for the rad50 strain (AID 155).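 Also: 0% = growth of vehicle-only cultures of the same strain.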 The note with it: S. cerevisiae rad50 strain growth inhibition, hits give high values. The essentials:
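Genetically altered yeast (DNA repair pathway); compound treatment; growth inhibition vs vehicle ctrl.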

Assay [2] can be described thus: NCI Yeast Anticancer Drug Screen. Data for the mec2-1 strain (AID 157). The note with it: S. cerevisiae mec2-1 strain, hits give high values. The essentials:
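Test agents were screened against the mec2-1 yeast strain, with defined DNA repair or cell cycle alteration. Growth was scored as inhibition against vehicle-only controls.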

Assay [3] in a line: NCI Yeast Anticancer Drug Screen. Data for the sgs1 mgt1 strain (AID 161).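 Also: 0% = growth of cultures given vehicle only.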 The note with it: S. cerevisiae sgs1 mgt1 strain, hits give high values. The essentials:
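Genetically altered yeast, compound exposure, growth inhibition relative to vehicle.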

Assay [4] is described as follows: NCI Yeast Anticancer Drug Screen. Data for the cln2 rad14 strain (AID 165).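 Also: 0% = growth equal to vehicle treated cultures.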 The note with it: S. cerevisiae cln2 rad14 strain, hits give high values. The essentials: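 Growth of compound-exposed yeast (cln2 rad14 genotype) measured and expressed as inhibition relative to vehicle.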
Assay [5] can be described thus: NCI Yeast Anticancer Drug Screen. Data for the bub3 strain (AID 167). The note with it: S. cerevisiae bub3 mutant strain, hits give high values. The essentials: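 Yeast carrying a defined mutation is treated with each compound, and growth is compared with that of vehicle-exposed cells to give inhibition.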
The nature of assay [6]: NCI Yeast Anticancer Drug Screen. Data for the mlh1 rad18 strain (AID 175). The note with it: S. cerevisiae mlh1 rad18 strain growth inhibition, hits give high values. The essentials:
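In this whole-cell yeast screen, a strain with altered DNA damage repair is challenged with compound, and its growth is measured against matched vehicle-treated controls.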

The mark [7] stands for this setting: at 5.0 µM (retest, dose inferred, filed as 0.5).
Where [8] appears, read: at 50.0 µM (retest, dose inferred, filed as 5.0).

Compounds without any hit were thinned out: in the full panel of roughly 79,000, 15% have a hit. Unmarked numbers belong to inactive results. Calls of active or inactive are those of the source. Rule as the data show it: active = growth inhibition above about 70%; inactive = the rest.

`O=C(CCCl)Nc1cc2ccccc2oc1=O`: the growth inhibition in assay [1] (setting [7]) was -19%; in assay [1] (setting [8]), -19%; in assay [1] (at 50.0 µM), -8.5%; in assay [2] (setting [7]), -2%; in assay [2] (setting [8]), -17%; in assay [2] (at 50.0 µM), 15.9%. Further, the growth inhibition is -10% in assay [3] (setting [7]); 23% in assay [3] (setting [8]); 6.65% in assay [3] (at 50.0 µM); 1% in assay [4] (setting [7]); 13% in assay [4] (setting [8]); 0.55% in assay [4] (at 50.0 µM). Also, the growth inhibition in assay [5] (setting [7]) is -4%; in assay [5] (setting [8]), -10%; in assay [5] (at 50.0 µM) it was -1.1%; in assay [6] (setting [7]), -16%; in assay [6] (setting [8]) it was 19%; in assay [6] (at 50.0 µM), -2.15%.
With `COC(=O)c1ccc2c(c1)C(O)NC(=O)O2` (stereo not drawn), the growth inhibition in assay [1] (setting [7]) was 16%; in assay [1] (setting [8]), 97% (active); in assay [1] (at 50.0 µM), 98.5% (active); in assay [2] (setting [7]) it was 15%; in assay [2] (setting [8]) it was 97% (active); in assay [2] (at 50.0 µM), 98% (active). For the same compound, the growth inhibition is 15% in assay [3] (setting [7]); 98% (active) in assay [3] (setting [8]); 98.9% (active) in assay [3] (at 50.0 µM); 18% in assay [4] (setting [7]); 98% (active) in assay [4] (setting [8]); 98.5% (active) in assay [4] (at 50.0 µM). Further, the growth inhibition was 3% in assay [5] (setting [7]); 95% (active) in assay [5] (setting [8]); 98.6% (active) in assay [5] (at 50.0 µM); 21% in assay [6] (setting [7]); 97% (active) in assay [6] (setting [8]); 98.5% (active) in assay [6] (at 50.0 µM).
Regarding `O=C(COc1ccc(Br)cc1Br)N1N=C(c2ccc([N+](=O)[O-])o2)CC1(O)c1ccccc1` (stereo not drawn), the growth inhibition in assay [1] (setting [7]) is 23%; in assay [1] (setting [8]) it was 23%; in assay [1] (at 50.0 µM) it was 19.4%; in assay [2] (setting [7]), 6%; in assay [2] (setting [8]) it was 6%; in assay [2] (at 50.0 µM), 71.2% (active). Besides, the growth inhibition in assay [3] (setting [7]) is 12%; in assay [3] (setting [8]), 12%; in assay [3] (at 50.0 µM), 70.7% (active); in assay [4] (setting [7]), 0%; in assay [4] (setting [8]), 0%; in assay [4] (at 50.0 µM), 76.2% (active). For the same compound, the growth inhibition in assay [5] (setting [7]) was 7%; in assay [5] (setting [8]) it was 7%; in assay [5] (at 50.0 µM), 59.6%; in assay [6] (setting [7]), 22%; in assay [6] (setting [8]), 22%; in assay [6] (at 50.0 µM) it was 58.8%.
For `CC(=O)NCCN(C)C`, the growth inhibition in assay [1] (setting [7]) was 2%; in assay [1] (setting [8]), -1%; in assay [1] (at 50.0 µM), 93.5% (active); in assay [2] (setting [7]), 2%; in assay [2] (setting [8]) it was -4%; in assay [2] (at 50.0 µM), 97% (active). The growth inhibition in assay [3] (setting [7]) was 6%; in assay [3] (setting [8]) it was -1%; in assay [3] (at 50.0 µM), 84.1% (active); in assay [4] (setting [7]) it was -2%; in assay [4] (setting [8]) it was -3%; in assay [4] (at 50.0 µM) it was 85.7% (active). Besides, the growth inhibition in assay [5] (setting [7]) was -3%; in assay [5] (setting [8]), 0%; in assay [5] (at 50.0 µM), 92.5% (active); in assay [6] (setting [7]), 4%; in assay [6] (setting [8]), 4%; in assay [6] (at 50.0 µM), 88.8% (active).
With `COC(=O)CCc1c(Cc2ccc[nH]2)[nH]c(C(=O)OCc2ccccc2)c1C`, the growth inhibition was -20% in assay [1] (setting [7]); 91% (active) in assay [1] (setting [8]); 55% in assay [1] (at 50.0 µM); -12% in assay [2] (setting [7]); 92% (active) in assay [2] (setting [8]); 71% (active) in assay [2] (at 50.0 µM). Besides, the growth inhibition is -12% in assay [3] (setting [7]); 94% (active) in assay [3] (setting [8]); 69% in assay [3] (at 50.0 µM); -32% in assay [4] (setting [7]); 95% (active) in assay [4] (setting [8]); 77.5% (active) in assay [4] (at 50.0 µM). Further, the growth inhibition was -35% in assay [5] (setting [7]); 92% (active) in assay [5] (setting [8]); 76.3% (active) in assay [5] (at 50.0 µM); -5% in assay [6] (setting [7]); 94% (active) in assay [6] (setting [8]); 74.8% (active) in assay [6] (at 50.0 µM).
With `O=C(NC1(OC(=O)c2ccc(Cl)cc2)CC1)c1ccc(Cl)cc1`, the growth inhibition is 6% in assay [1] (setting [7]); 97% (active) in assay [1] (setting [8]); 97.8% (active) in assay [1] (at 50.0 µM); 14% in assay [2] (setting [7]); 98% (active) in assay [2] (setting [8]); 97.9% (active) in assay [2] (at 50.0 µM). Besides, the growth inhibition is 15% in assay [3] (setting [7]); 91% (active) in assay [3] (setting [8]); 95.5% (active) in assay [3] (at 50.0 µM); 25% in assay [4] (setting [7]); 97% (active) in assay [4] (setting [8]); 97.5% (active) in assay [4] (at 50.0 µM). Moreover, the growth inhibition was -8% in assay [5] (setting [7]); 98% (active) in assay [5] (setting [8]); 97.1% (active) in assay [5] (at 50.0 µM); 24% in assay [6] (setting [7]); 97% (active) in assay [6] (setting [8]); 96.8% (active) in assay [6] (at 50.0 µM).
